PubChem BioAssay AID1850 (Southern Research Specialized Biocontainment Screening …, 2009)
Where “and” joins values, the source holds several entries; their conditions need not be identical. Identical values can stand only once. Screen size: about 310,000 compounds; about 1,000 (0.32%) were called active. The rule behind the calls is not given here. The list is a sample of the results. Measured potencies and affinities stand elsewhere.

experiment: PhoP regulon inhibitors, Salmonella typhi PhoP promoter GFP reporter, confirmatory (AID 1850); conditions: fluorescence, 4 h, at 50 µM, active compounds read high;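 note: 0% = induced wells with vehicle and 100% = uninduced wells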

SMILES	inhibition
CCOc1ccc(-c2noc(CCC(=O)NC3CCCCC3)n2)cc1OC	-7.76% (inactive)
NNc1nc(Nc2ccccc2)nc(Nc2ccccc2)n1	-2.45% (inactive)
COc1ccc(C)cc1Nc1nc(N)c2ccccc2n1	2.42% (inactive)
COc1cc2nc(Nc3cccc(F)c3)nc(N)c2cc1OC	-16.8% (inactive)
Fc1cccc(Nc2nc(Cl)nc(Cl)n2)c1	-6.69% (inactive)
CC(=O)c1ccc(OCC(O)CN2CCN(c3ccc(F)cc3)CC2)cc1 (configuration not stated)	9.79% (inactive)
C[C@H]1CN=C(N(C)C)N1CCCC1CCCCC1	-3.79% (inactive)
O=C(CCN1CCOCC1)c1ccc(Cl)cc1	5.47% (inactive)
CCOC(=O)N1CCN(CCC(=O)Nc2cccc(Br)c2)CC1	-10.1% (inactive) and 1.14% (inactive)
CCOC(=O)N1CCN(CCC(=O)Nc2ccc(Br)cc2)CC1	-11.9% (inactive)
CCOC(=O)N1CCN(CCC(=O)c2ccc(OC)cc2)CC1	19.1% (inactive)
CCOC(=O)n1cc(-c2cnc(CNC(=O)C(C)(c3ccccc3)c3ccccc3)o2)c2ccccc21	-3.78% (inactive)
Cc1ccc(C(=O)NCC(=O)Nc2cccc(C(F)(F)F)c2)cc1	7% (inactive)
CCCN1CCN(CCCNC(=S)Nc2ccc3nc(N4CCN(CC)CC4)cc(C)c3c2)CC1	2.52% (inactive)
Cn1cc(P(=S)(N2CCOCC2)N2CCOCC2)cc1P(=S)(N1CCOCC1)N1CCOCC1	-5.57% (inactive)
CN(C)S(=O)(=O)c1ccc(S(=O)(=O)N(CC(=O)Nc2ccccc2)CC2CCCO2)cc1 (configuration not stated)	9.84% (inactive)
CC1CCCN(C(=O)COC(=O)Cc2c(F)cccc2Cl)C1 (configuration not stated)	8.14% (inactive)
C[N+]1(C)CCC(=C2c3ccccc3CC(=O)c3sccc32)CC1	-5.91% (inactive)
CN1CCC(=C2c3ccccc3CC(=O)c3sccc32)CC1	-11.1% (inactive) and 6.89% (inactive) and 11.9% (inactive)
Clc1ccc2c(c1)CCc1cccnc1C2=C1CCNCC1	9.72% (inactive)
CN1CCC(=C2c3ccccc3CCc3sccc32)CC1	4.53% (inactive)

SMILES	inhibition
COc1ccccc1CNC(=O)c1ccc(N2CCOCC2)c([N+](=O)[O-])c1	3.84% (inactive)
O=C(O)c1ccccc1C(=O)Nc1ccc(Oc2ccc3ccccc3c2)cc1	-5.98% (inactive)
O=S(=O)(Nc1ccc(-n2cnnn2)cc1)c1ccc(F)c(F)c1F	-6.29% (inactive)
Cc1cc(NCCN2CCOCC2)c2ccc3ccccc3c2n1	0.49% (inactive)
COc1ccc2nc(C)cc(NCCN3CCOCC3)c2c1	3.31% (inactive)
CN1CCN(C2=Nc3cc(F)ccc3Cc3ccccc32)CC1	10.2% (inactive)
CN1CCN(C2=Cc3ccccc3Sc3cc(F)c(F)cc32)CC1	56.3% (inactive)
CN1CCN(c2ccc(F)cc2N)CC1	-23.4% (inactive)
CN1CCN(C2=Cc3ccc(Cl)cc3Sc3ccc(F)cc32)CC1	2.54% (inactive)
CN1CCN(c2nc(-c3ccc(Cl)c(Cl)c3)nc3ccccc23)CC1	-3.79% (inactive)
CN1CCN(c2ccc(Cl)cc2N)CC1	5.42% (inactive)
COc1ccc(N(CC(=O)Nc2ccc(C(C)C)cc2)S(=O)(=O)c2c(C)noc2C)cc1	-9.48% (inactive)
COc1ccccc1NC(=O)CSc1nnc(Cc2ccccc2)o1	-0.38% (inactive)
CCC(=O)OC1(Cc2ccc(CC)cc2)CC(C)N(C)CC1C (configuration not stated)	-0.84% (inactive)
CCOC(=O)C1(CCOC)CCN(Cc2ccncc2)CC1	-5.83% (inactive)
Oc1c(CN2CCOCC2)cc(-c2ccccc2)cc1CN1CCOCC1	9.41% (inactive)
O=C(Oc1c(CN2CCOCC2)cc(Cl)c2cccnc12)c1ccccc1	9.08% (inactive)
COc1ccc(CN2CCN(C)CC2)cc1OCc1ccccc1	0.01% (inactive)
Oc1c(CN2CCCCC2)cc(COCc2ccccc2)c2cccnc12	-6.03% (inactive)
Cc1cccc(OCC(=O)Nc2nnc(-c3ccco3)s2)c1	5.97% (inactive)
CCOc1ccc2nc(N3CCCC(C(=O)NCCCN4CCCCC4)C3)sc2c1 (configuration not stated)	6.31% (inactive)

SMILES	inhibition
CCN(CC(N)=O)S(=O)(=O)c1ccc(Br)cc1	4.08% (inactive)
N=c1n(CCN2CCCCC2)c2ccccc2n1CC(O)c1cccc(Br)c1 (configuration not stated)	2.9% (inactive)
N=c1n(CCN2CCCC2)c2ccccc2n1CC(O)c1ccc(Cl)c(Cl)c1 (configuration not stated)	27.1% (inactive)
N=c1n(CCN2CCOCC2)c2ccccc2n1CC(=O)c1ccc(Cl)c(Cl)c1	20.6% (inactive)
CCCn1c(=N)n(CC(=O)c2ccc(Cl)c(Cl)c2)c2ccccc21	-5.11% (inactive)
CC1=NN(c2nc(C)cc(C)n2)C(=O)C1CCC(C)C (configuration not stated)	2.35% (inactive)
Cc1cc(C)nc(NC(=O)c2cccs2)c1	-2.29% (inactive)
Cc1cccc(NS(=O)(=O)c2c(C)nc3scc(C)n3c2=O)c1	-24.5% (inactive)
COC(=O)C1CSC(C(=O)OC)N1C(=O)CN1CC(C)OC(C)C1 (configuration not stated)	-2.04% (inactive)
O=c1[nH]c(=O)n(C2OC(CO)C(O)C2O)cc1Br (configuration not stated)	-19.2% (inactive)
O=c1ccn([C@@H]2O[C@H](CO)[C@@H](O)[C@H]2O)c(=O)[nH]1	-0.0767% (inactive)
Cc1cc(C)nc(CCNC(=O)c2cc(COc3c(C)cccc3C)on2)n1	-3.31% (inactive)
CC(C)Oc1ccc(C(=O)NCC(=O)OCC(=O)N(C)Cc2cccs2)cc1	2.06% (inactive)
CCn1c(C)cc(C)c(C#N)c1=O	7.92% (inactive)
COc1ccc(OCC(O)Cn2c(=N)n(CCN3CCCCC3)c3ccccc32)cc1 (configuration not stated)	20.8% (inactive)
CCCn1c(=N)n(CC(O)COc2cccc(C)c2)c2ccccc21 (configuration not stated)	3.8% (inactive)
CCCCn1c(=N)n(CC(O)COc2cccc(C)c2)c2ccccc21 (configuration not stated)	9.29% (inactive)
CCN(CC)CCn1c(=N)n(CC(O)COc2ccccc2)c2ccccc21 (configuration not stated)	15.1% (inactive)
N=c1n(CCN2CCCCC2)c2ccccc2n1CC(O)COc1ccccc1 (configuration not stated)	28% (inactive)
Cc1ccc(OCC(O)Cn2c(=N)n(CCN3CCOCC3)c3ccccc32)cc1 (configuration not stated)	14% (inactive)
